One assay relates to Staphylococcus aureus. As to the kind of experiment: Antibacterial activity against Staphylococcus aureus MRSA ATCC 43300 (CO-ADD:GP_020); MIC in CAMBH media using NBS plates, by Resazurin F(560/590). The format is functional. The settings on record: Concentration 20 uM, ASSAY_TEST Inhibition of Bacterial Growth, detection method Resazurin, Fluorescence (ex560/em590), MEDIA CAMHB, plate type 384well, CORNING #3640, time 18 hr.

A further assay deals with Acinetobacter baumannii. Put plainly: Antibacterial activity against Acinetobacter baumannii ATCC 19606 (CO-ADD:GN_034); MIC in CAMBH media using NBS plates, by Resazurin F(560/590). As to conditions: Concentration 20 uM, ASSAY_TEST Inhibition of Bacterial Growth, detection method Resazurin, Fluorescence (ex560/em590), MEDIA CAMHB, plate type 384well, CORNING #3640, time 18 hr. The assay is classed as functional. (In general: Alamar Blue is a resazurin reagent that responds to reducing activity.)

The next assay concerns Escherichia coli. Put plainly: Antibacterial activity against Escherichia coli ATCC 25922 (CO-ADD:GN_001); MIC in CAMBH media using NBS plates, by Resazurin F(560/590). The format is functional. The settings on record: Concentration 20 uM, ASSAY_TEST Inhibition of Bacterial Growth, detection method Resazurin, Fluorescence (ex560/em590), MEDIA CAMHB, plate type 384well, CORNING #3640, time 18 hr.

For a further assay, the system named is Klebsiella pneumoniae. As to conditions: Concentration 20 uM; ASSAY_TEST Inhibition of Bacterial Growth; detection method Absorption (OD600); MEDIA CAMHB; plate type 384well; NBS; CORNING #3640; time 18 hr.
For a further assay, the system named is Candida albicans. The settings on record: 20 µM.
The next assay relates to Cryptococcus neoformans. As to conditions: Concentration 20 uM; ASSAY_TEST Inhibition of Fungal Growth; detection method Resazurin; Absorption (OD600-OD570); plate type 384well; NBS; CORNING #3640.

The term Inhibition denotes the relative decrease from the control value, in per cent.

For part of these data: Potency and affinity values are given separately.

As for `C#CCCOC(=O)Nc1ccccc1`, the Inhibition is 2.35% in the assay on Staphylococcus aureus; -10.74% with Acinetobacter baumannii; 7.7% in the assay on Escherichia coli; 4.67% in the assay on Klebsiella pneumoniae; 2.19% in the assay on Candida albicans; -13.66% with Cryptococcus neoformans.
As to `COC(=NC(C)C)NC(C)C`, the Inhibition with Staphylococcus aureus was 0.33%; in the assay with Acinetobacter baumannii it was -8.49%; with Escherichia coli, 15.21%; in the assay with Klebsiella pneumoniae, 8%; with Candida albicans, 1.22%; in the assay on Cryptococcus neoformans, -13.2%.
`c1ccc(-c2nc(-c3ccccn3)nc(-c3ccccn3)n2)nc1`: the Inhibition in the assay on Staphylococcus aureus was 2.88%; in the assay with Acinetobacter baumannii, 10.22%; in the assay on Escherichia coli it was -0.02%; with Klebsiella pneumoniae it was 10.56%; in the assay with Candida albicans, 2.65%; in the assay with Cryptococcus neoformans, -6.65%.
On to `C/C(=N\NC(N)=O)c1ccc(Cl)c(-n2cccc2)c1`, for which the Inhibition with Staphylococcus aureus was 16.93%; in the assay with Acinetobacter baumannii it was -8.65%; with Escherichia coli, 6.19%; in the assay with Klebsiella pneumoniae, 13.36%; in the assay with Candida albicans, 4.13%; in the assay on Cryptococcus neoformans, -10.07%.
With `O=C(NC(=S)Nc1ccccn1)c1ccccc1`, the Inhibition is -7.14% with Staphylococcus aureus; -16.09% in the assay on Acinetobacter baumannii; 5.5% in the assay on Escherichia coli; 8.04% in the assay with Klebsiella pneumoniae; 10.1% in the assay with Candida albicans; -15.94% in the assay on Cryptococcus neoformans.
Consider `Cc1nc(O)c2c3c(sc2n1)CCCC3`, for which the Inhibition in the assay with Staphylococcus aureus is 1.78%; with Acinetobacter baumannii, -6.79%; with Escherichia coli it was 6.4%; in the assay on Klebsiella pneumoniae it was -0.52%; in the assay on Candida albicans it was -0.04%; in the assay on Cryptococcus neoformans, -11.89%.
For the molecule `COC(=O)c1c(-c2ccccc2)[nH]c(-c2nccc3ccccc23)c1C(=O)OC`, the Inhibition in the assay with Staphylococcus aureus is 3.54%; with Acinetobacter baumannii it was 6.34%; in the assay on Escherichia coli, 1.46%; in the assay on Klebsiella pneumoniae, 12.08%; in the assay on Candida albicans, 2.5%; in the assay on Cryptococcus neoformans, -2.2%.
Consider `CC(=O)OC1COC(OC(C)=O)CO1` (centres undefined), for which the Inhibition is -14.46% in the assay on Staphylococcus aureus; -1.98% in the assay with Acinetobacter baumannii; -12.48% with Escherichia coli; 0.6% in the assay with Klebsiella pneumoniae; -0.61% in the assay on Candida albicans; 10.42% in the assay on Cryptococcus neoformans.
Regarding `Cc1ccc(C(=N)Nc2ccccc2)cc1`, the Inhibition in the assay with Staphylococcus aureus is 11.04%; in the assay with Acinetobacter baumannii, 15.63%; in the assay with Escherichia coli, 1.43%; in the assay with Klebsiella pneumoniae, 18.31%; with Candida albicans, 3.37%; with Cryptococcus neoformans, -4.07%.
Turning to `CCOC(=O)c1c(C)nc(C)c(C(=O)OCC)c1-c1ccc(OC)cc1`, the Inhibition is 0.94% in the assay with Staphylococcus aureus; 2.04% in the assay on Acinetobacter baumannii; -21.92% in the assay with Escherichia coli; 2.6% in the assay with Klebsiella pneumoniae; 6.74% with Candida albicans; 19.28% in the assay on Cryptococcus neoformans.
As for `Cc1ccc(Nc2nc(Cl)nc3ncn(C)c23)c(C)c1`, the Inhibition with Staphylococcus aureus is 8%; with Acinetobacter baumannii it was 11.23%; in the assay with Escherichia coli it was -0.86%; in the assay with Klebsiella pneumoniae, 14.74%; with Candida albicans it was 2.26%; in the assay on Cryptococcus neoformans it was -7.52%.
`Cc1ccccc1OCC(O)CN1CCN(c2ccc(Cl)cc2)CC1` (centres undefined): the Inhibition with Staphylococcus aureus was 16.79%; with Acinetobacter baumannii it was 7.24%; in the assay with Escherichia coli, 2.66%; in the assay on Klebsiella pneumoniae, 7.5%; in the assay on Candida albicans, 0.11%; in the assay on Cryptococcus neoformans, -12.08%.
As to `CCOC(=O)C(Cc1ccc(O)cc1)Nc1nc2ccccc2o1` (centres undefined), the Inhibition in the assay on Staphylococcus aureus was 27.08%; with Acinetobacter baumannii, -2.1%; in the assay on Escherichia coli, 6.27%; with Klebsiella pneumoniae, 19.95%; in the assay with Candida albicans, 10.7%; in the assay with Cryptococcus neoformans it was 8.22%.
In the case of `NC(=O)c1cc(C(N)=O)nc(Cl)n1`, the Inhibition with Staphylococcus aureus is 12.7%; with Acinetobacter baumannii, 0.04%; with Escherichia coli, 10.33%; in the assay on Klebsiella pneumoniae, 2.11%; in the assay on Candida albicans it was -2.97%; in the assay on Cryptococcus neoformans, -9.62%.
On to `CCOC(=O)c1ccc(NC(=O)Oc2cc(C)c(Cl)cc2C(C)C)cc1`, for which the Inhibition with Staphylococcus aureus is 20.21%; in the assay with Acinetobacter baumannii it was 9.47%; with Escherichia coli, 4.16%; in the assay on Klebsiella pneumoniae, 12.01%; in the assay with Candida albicans it was 4.36%; in the assay on Cryptococcus neoformans it was -1.17%.
For the molecule `CS(=O)(=O)Oc1ccc(Br)c2cccnc12`, the Inhibition is 10.68% with Staphylococcus aureus; 10.16% in the assay on Acinetobacter baumannii; 3.51% in the assay with Escherichia coli; 19.67% in the assay on Klebsiella pneumoniae; 4.07% in the assay with Candida albicans; -11.45% with Cryptococcus neoformans.
Take `Nc1ccc(NC(=O)c2ccc(C(=O)Nc3ccc(N)cc3)cc2)cc1`: the Inhibition with Staphylococcus aureus is 11.02%; with Acinetobacter baumannii it was -8.34%; in the assay with Escherichia coli it was 15.83%; in the assay with Klebsiella pneumoniae, 3.68%; in the assay with Candida albicans, 40.4%; in the assay with Cryptococcus neoformans, 10.38%.
As to `CCOC(=O)C1CC(C)=C(C)CC1C(=O)O` (centres undefined), the Inhibition in the assay on Staphylococcus aureus is -6.63%; with Acinetobacter baumannii, 13.31%; in the assay on Escherichia coli, 5.04%; with Klebsiella pneumoniae it was 7.81%; with Candida albicans, 6.96%; with Cryptococcus neoformans, -10.63%.
With `CC(C)=CCC/C(C)=C\C(N)=O`, the Inhibition in the assay with Staphylococcus aureus was -1.13%; with Acinetobacter baumannii, -1.29%; in the assay with Escherichia coli it was 11.31%; in the assay on Klebsiella pneumoniae, -1.44%; in the assay on Candida albicans, -0.52%; in the assay on Cryptococcus neoformans, -3.28%.
